# Results reported in the supplement of paper PMC3334620.
# Over roughly 33,000 sequences, “E-score (-0.5 to 0.5)” has its median near -0.032; the highest 2% begin near 0.36. The sample as a whole holds a higher share of the highest values than the screen did.
# Target: T1, Sko1 (UniProt Q02100)
# T1 sequence: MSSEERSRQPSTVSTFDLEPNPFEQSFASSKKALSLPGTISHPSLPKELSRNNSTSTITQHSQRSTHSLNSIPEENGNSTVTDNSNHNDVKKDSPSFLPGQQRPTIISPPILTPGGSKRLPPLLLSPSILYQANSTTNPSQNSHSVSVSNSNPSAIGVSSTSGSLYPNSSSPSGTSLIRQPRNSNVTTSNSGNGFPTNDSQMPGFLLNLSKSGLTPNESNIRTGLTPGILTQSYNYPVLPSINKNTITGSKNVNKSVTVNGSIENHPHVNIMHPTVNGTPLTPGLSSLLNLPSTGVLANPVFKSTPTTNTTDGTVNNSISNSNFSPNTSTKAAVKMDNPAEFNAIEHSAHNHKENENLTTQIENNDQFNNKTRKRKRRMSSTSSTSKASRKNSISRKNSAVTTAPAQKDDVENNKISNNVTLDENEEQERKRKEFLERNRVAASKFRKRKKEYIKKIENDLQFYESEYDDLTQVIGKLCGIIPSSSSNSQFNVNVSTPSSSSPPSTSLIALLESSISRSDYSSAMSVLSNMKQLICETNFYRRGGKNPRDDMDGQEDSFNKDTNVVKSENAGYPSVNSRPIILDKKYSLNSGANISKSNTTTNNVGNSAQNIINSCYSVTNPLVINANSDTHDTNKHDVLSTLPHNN
# Experiment: PBM E-score (8-mer binding enrichment) (E-score (-0.5 to 0.5)); higher = stronger / more preferred TF binding
# Settings: protein concentration: 200 nM; construct: GST-full length
# Outline: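 E-scores (a modified Wilcoxon-Mann-Whitney statistic) were assigned by the Universal PBM Analysis Suite to every ungapped eight-base word pooled with its reverse complement. The input came from universal all-10-mer Agilent arrays made double-stranded by primer extension and probed with GST-tagged yeast transcription factors at about 100-200 nM. Fluorescent anti-GST detected bound protein, and masliner normalised the scans.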
row,Sequence,PBM E-score
1,ATACGTAT,0.487
2,ATTCGTCC,0.119
3,TCTCGCAA,-0.114
4,ATGGGGCA,-0.185
5,GCGTACCA,0.138
6,CCGCCATC,-0.29
7,ACACGTCG,0.335
8,AGGACGTA,0.374
9,GTAGGGGA,-0.186
10,CATACGAA,0.308
11,AACACCAA,0.109
12,ACGTATCC,0.389
13,ACCGACGT,0.376
14,GTAGGCTA,0.0728
15,ACTGGTTA,0.0712
16,CCGTAGAG,-0.258
17,ACTACGTA,0.484
18,GATTACCC,-0.0418
19,ACCCGCGG,-0.0735
20,TACGTGGA,0.424
21,TCGTCTCA,-0.0858
22,CATAATTC,0.238
23,TATACGCA,0.411
24,CCCCGTAG,-0.2
25,GTAGCGGA,-0.0973
26,ATACATCC,0.0616

row,Sequence,PBM E-score
1,AGAACCAG,-0.306
2,CCGTTTTA,-0.00533
3,CCGTCTGC,-0.109
4,GAGTAGCA,0.0153
5,AAGTAACT,0.153
6,CGCTAGCG,-0.26
7,AAAATTCC,-0.152
8,ACGGAGCA,-0.116
9,GAGACGAA,-0.0289
10,GGTGAGCA,-0.0791
11,AACCACGT,0.371
12,ACTCCTGA,-0.0495
13,GACGTCGA,0.364
14,CGTGCGAC,0.0911
15,ATGGGTCG,-0.179
16,ACGTGACA,0.394
17,CAAACCAA,-0.0239
18,CAAACGTA,0.416
19,CGCAGCTC,-0.0758
20,ATGACTCC,-0.00531
21,GCCGTCGC,-0.133
22,AACCTTCT,-0.298
23,CCTGCGTC,0.122
24,CGCTCTTA,0.112
25,GGCCCCTA,-0.188
26,CTCGTACC,0.123

row,Sequence,PBM E-score
1,ATTCACGG,0.095
2,CTACGAAG,-0.0419
3,CACACGCG,0.104
4,GGATGCAC,-0.16
5,CGCCCTGC,-0.236
6,TACGTCCA,0.404
7,ACCTACGC,0.293
8,GCGCCATA,0.0343
9,CCTGTGCC,-0.224
10,AATGCCTA,-0.0242
11,AATTTCAC,-0.0415
12,CGTGGCGA,0.0528
13,GCGCGTAA,0.336
14,AAGCTACG,0.251
15,AGGTGACG,0.388
16,CTCAGGAG,-0.159
17,AGGTACCT,-0.19
18,ACGTCCAC,0.314
19,ACGTAAGG,0.464
20,ATGACGAA,0.488
21,TGCGTAAA,0.404
22,GTACGAAC,0.284
23,CGTCGTAG,0.0813
24,GACGCAAA,0.347
25,AACGTATT,0.434
26,CCGTGTGA,-0.0471

row,Sequence,PBM E-score
1,GCCGTACC,-0.175
2,AAATCCCC,-0.238
3,TACGTGCA,0.423
4,TTACGGAA,0.246
5,CATGACGC,0.465
6,CCTCATTA,0.131
7,GCACGCAA,0.252
8,GCGTGCGA,-0.0187
9,AGACGTAT,0.441
10,AGTAAGAG,-0.117
11,ACCACGAA,0.131
12,CAAAGAAG,-0.00535
13,ACGCAACT,0.355
14,CAACATCA,0.294
15,CCGTAGCG,-0.239
16,ACGTCTTA,0.408
17,GAGCTACC,-0.212
18,AATCTAAC,0.124
19,ACAGTCTG,-0.171
20,ATCCGTCG,-0.197
21,ACTACGCA,0.367
22,CTGACGCC,0.159
23,CAATAGCA,-0.132
24,CATACGGC,-0.0208
25,ATAGGTGC,-0.114
26,CATGACAC,0.258

row,Sequence,PBM E-score
1,GGACATCA,0.205
2,CTTGAAGA,-0.132
3,AGCATAGA,-0.0737
4,CATCGAGA,0.0586
5,TACGTCAA,0.479
6,GACCACAA,-0.165
7,CGTCACCA,0.447
8,GTTCCGCA,0.00536
9,AGGTATGC,0.118
10,CAACAACC,-0.0035
11,GGTCACCA,-0.28
12,AAACAGTA,0.14
13,TGACGCCA,0.453
14,ACCGTCAA,0.00527
15,AGAGACGA,0.0256
16,TGACATAA,0.424
17,CCGGCTCA,-0.162
18,ATTGCGAG,-0.0027
19,ACGTGCAT,0.396
20,CAGCATGC,-0.0382
21,ACATGGTA,0.00395
22,CTAGGGTA,-0.161
23,AGATTGCG,0.188
24,AACGGAGT,-0.09
25,GCGGACGC,-0.0227
26,GGCGTACC,-0.0685

row,Sequence,PBM E-score
1,AATGAGCG,0.0936
2,CGTAATTA,0.439
3,CGTACATC,0.244
4,ATAAGAGA,0.0988
5,CACGTAGC,0.364
6,ACAACGTC,0.368
7,GTCATATA,0.373
8,AGTATGCA,-0.0795
9,TCTACTAA,0.0947
10,CTACGCAG,0.274
11,GATCGTCA,0.321
12,CGCGTAAG,0.352
13,ACACGAAT,0.233
14,GAAACGAA,0.115
15,AACGTAAG,0.397
16,GGACCTCA,-0.0759
17,CCGTCACG,0.152
18,CTGCAATC,-0.0429
19,AACTGAAG,0.0972
20,CTCCAACC,-0.0963
21,GCGTACAA,0.146
22,ATTACATG,0.324
23,CATCGTCA,0.395
24,CATGACTC,-0.0516
25,ATCGGTGC,0.105
26,ATAATGAC,0.378

row,Sequence,PBM E-score
1,AATCAGGT,0.113
2,AAAACCGG,-0.128
3,GCGCAATA,0.0795
4,AAAACCAG,-0.0997
5,GAGCCCTC,-0.351
6,AACGCAAC,0.289
7,TCAGAGAA,0.00926
8,CATTCGTA,0.317
9,AAGCGTCA,0.353
10,TAGGATGA,0.136
11,CGTAGTAG,0.309
12,AGGGTTGG,0.0955
13,CCGAACTC,-0.125
14,CAGCTCAG,-0.0505
15,GCTACGCA,0.294
16,CTACGTCC,0.298
17,GGACGTTA,0.251
18,AGTATTTC,0.108
19,TAACGTTA,0.302
20,ATAATACG,0.376
21,GCAAAGAC,0.00382
22,TATCTGGA,-0.215
23,GCACGTGC,0.296
24,GTCGTCAC,0.41
25,ACAGAGCA,-0.0386
26,AGAACGGG,-0.124

row,Sequence,PBM E-score
1,AGTTGCAA,0.219
2,ACGCGTCC,0.0182
3,ATACGACA,0.363
4,CCTGTTCA,-0.203
5,AGTCATTA,0.032
6,TTCGTAAA,0.32
7,ACGTTTAT,0.388
8,ATCATAAA,0.175
9,ACGACGTA,0.446
10,CCACGCAG,0.057
11,CACACGCC,0.0149
12,CTTACGCC,0.193
13,CGTAACAC,0.374
14,ACTGGTTC,-0.132
15,ATTGTTAC,0.362
16,AATCCTGG,-0.199
17,ATGTCCAC,0.116
18,TAGATAGA,0.0341
19,CTTCAATA,0.197
20,GCTACGGA,-0.0597
21,CACTTTGG,-0.0531
22,TACGTTAA,0.413
23,TAAACGGA,-0.0437
24,GTTGAGCA,0.0589
25,CACTGCAG,-0.064
26,GTCACGCA,0.25

row,Sequence,PBM E-score
1,AATTGCGA,0.0547
2,ATAATCTA,0.189
3,CGTAGGTC,0.284
4,CTGGTTAC,-0.00958
5,ACTAGACT,-0.176
6,GAGACGTA,0.394
7,GCGTCACA,0.406
8,CCACGTAA,0.456
9,ACGTAACC,0.469
10,CCCGCAAA,-0.0244
11,AGTAATTA,0.263
12,GTACGTAA,0.487
13,ATGTCGGC,-0.12
14,GCGTGCCA,-0.151
15,CACTCCTC,-0.168
16,CCGATTAC,0.0359
17,ACCCCATG,-0.0741
18,GACGTAGA,0.42
19,CATACGCG,0.246
20,GGACACTA,-0.125
21,CGGAGAGA,-0.15
22,CTAACGTC,0.338
23,CAAGGTCA,-0.144
24,GACTCACC,-0.118
25,ACTACGAC,0.181
26,GACGTATA,0.453

row,Sequence,PBM E-score
1,ACATTCTA,0.293
2,ATCACTCC,-0.0415
3,TCGTAACA,0.275
4,CGCTGAGA,-0.0923
5,GTCATAGA,0.406
6,AAGTTCTC,-0.203
7,AGCCGTAT,-0.0778
8,CGTGCGGC,0.00261
9,AACTCACC,-0.0504
10,GCTTGCTA,-0.191
11,CTCGTATC,0.0593
12,AACGACGA,0.166
13,ACCAAGCT,0.0443
14,GCGACGCC,-0.0621
15,AAAATGAT,0.246
16,ACGTGAGG,0.276
17,CCTCAGAG,-0.374
18,AGGGCGAC,-0.2
